DT40 TDP1 no CPT = qHTS for Inhibitors of human tyrosyl-DNA phosphodiesterase 1 (TDP1): qHTS in cells in absence of CPT; DT40 Tdp1-/- hTDP1 cells, no CPT, ATP luminescence, 48 h; Potency, µM (series often up to 46.2 µM), for inactives: top-dose activity change, negative = growth inhibition, actives largely listed as inhibitors; actives 15% (n = 420,000); further: nearly all actives have a fitted effect of over 55% in size
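Compound effects on proliferation are scored in DT40 Tdp1-/-;hTDP1 cells in the absence of CPT. ATP levels (CellTiter-Glo luminescence) are recorded after a ≥48 hr, 37 °C incubation.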
KB-V1 cytotox = qHTS assay for MDR1-selective chemotherapeutics: Primary screen using the drug-selected MDR subline cells KB-V1; KB-V1 MDR cells viability, CellTiter-Glo, 72 h; AID 1347076, 2019; Potency, µM (top dose mostly 46.1 µM), actives largely listed as cytotoxic; actives 3.4% (n = 400,000); further: nearly all actives have a fitted effect of over 60% in size
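Readout: CellTiter-Glo luminescence, 10 min after addition. Cells: KB-V1 MDR subline, 72 h at 37 degrees C with compound. Analysis: corrected, normalized data fitted to concentration-effect curves.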
HT1080 IDH1KD tx = qHTS for induction of synthetic lethality in tumor cells producing 2HG: qHTS for the HT-1080-IDH1KD cell line; HT-1080 IDH1 knockdown viability, ATP luminescence, 48 h; Potency, µM (highest dose often 46.1 µM), without a hit: at the highest dose activity, negative = toxicity, most hits filed as cytotoxic; actives 2% (n = 360,000); AID 686971, 2013;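 further: 0% = DMSO wells and -100% = cell-free medium wells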
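In this qHTS, HT-1080 cells depleted of IDH1 are exposed for 48 h at 37 °C to compound titrations. Toxicity is scored from CellTiter-Glo luminescence, with DMSO as full viability and medium alone as none.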
TDP1 cell CPT = qHTS for Inhibitors of human tyrosyl-DNA phosphodiesterase 1 (TDP1): qHTS in cells in presence of CPT; chicken DT40 Tdp1-/-;hTDP1 cells + 20 nM CPT, ATP luminescence, 48 h; Potency, µM (titrated, usually from 46.2 µM), for inactives: top-dose activity change, negative = growth inhibition, most hits filed as inhibitors; actives 12% (n = 420,000); AID 686979, 2013; further: nearly all actives have a fitted effect of over 55% in size
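Chicken DT40 Tdp1-/- cells stably complemented with human TDP1 were seeded at 400 cells/well in medium containing 20 nM camptothecin, exposed to pin-transferred compounds, and grown at 37 °C for at least 48 hr. Viability was read as ATP luminescence.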
HT1080NT lethal = qHTS for induction of synthetic lethality in tumor cells producing 2HG: qHTS for the HT-1080-NT fibrosarcoma cell line; HT-1080-NT fibrosarcoma viability, CellTiter-Glo ATP luminescence, 48 h; Potency, µM (titrated, usually from 46.1 µM), inactives show at the top dose activity, negative = less viability, actives largely listed as cytotoxic; actives 1.6% (n = 360,000); AID 686970, 2013;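 further: NT is the 2HG producing partner of a matched IDH1 knockdown line; 0% = DMSO-treated cells and -100% = media-only wells without cells; nearly all actives have a fitted effect of over 55% in size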
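750 cells/well, RPMI + 5% FBS; 2 h settle, compound pin-transfer, 48 h at 37 degrees C. CellTiter-Glo 10 min RT, luminescence. Normalized to DMSO and media-only wells.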
KB-3-1 tox = qHTS assay for MDR1-selective chemotherapeutics: Primary screen using the parental adenocarcinoma cell KB-3-1 | KB-3-1 viability, CellTiter-Glo ATP luminescence, 72 h | Potency, µM (titrated, usually from 46.1 µM), hits mostly cytotoxic | actives 1.4% (n = 400,000) | AID 1347075, 2019; further: nearly all actives have a fitted effect of over 60% in size
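Multi-concentration cytotoxicity screen in KB-3-1 cells grown in DMEM lacking phenol red with 10% FBS. After 72 h at 37 °C with compound, ATP-dependent luminescence was recorded.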
Numbers without * were called inactive; i = inactive; ? = inconclusive; . = no result given. The list is not random: actives were taken first. Their share in the collection is about 19%. The call rests on the fitted dose curve; in most records, active means well fitted curve in the direction sought with a large enough effect; inconclusive means small, poorly fitted or top-dose-only effect, or another doubt; inactive means no such curve, though single readings can be large; an effect the other way counts as inactive or inconclusive. Unless noted, on the % scale 0 is the no-effect control and ±100 the full control effect; potency means the concentration at half of the fitted maximal effect.

SMILES	DT40 TDP1 no CPT	KB-V1 cytotox	HT1080 IDH1KD tx	TDP1 cell CPT	HT1080NT lethal	KB-3-1 tox
CC(=O)NCCn1c(C)cc2ccccc21	?	?	-1.8%	-23.4%	-3.5%	i
CCCCn1c(=N)n(CC(=O)c2ccco2)c2ccccc21	?	i	-5.3%	?	?	i
CCc1nc2ccc(C(=O)NC3CCN(C)CC3)cn2c1N(C)CCC(C)C	?	i	?	?	16.4µM*	i
Cc1ccccc1CNC(=O)C(C)N(c1ccccc1)S(C)(=O)=O (stereo not drawn)	0.3%	i	.	0.1%	.	i
CN(CCc1nc2ccc(Cl)cc2[nH]1)Cc1nc(CC2CC2)no1	?	?	15.1%	?	1.4%	i
CCCCC(=O)/C=C/n1c(=S)oc2ccccc21	4.11µM*	?	3.66µM*	5.17µM*	10.3µM*	?
COc1ccc(-c2ccc3c(c2)S(=O)(=O)c2cccc(C(=O)O)c2C3=O)cc1OC	12.0%	i	0.0%	-4.6%	0.0%	i
Cc1ccccc1OCC(=O)OCC(=O)NC1CCCC(C)C1C (stereo not drawn)	?	i	-3.8%	-22.9%	0.5%	i
COc1ccc(/C=N/NC(=O)c2cc(-c3ccccc3)nc3ccccc23)c(C(=O)O)c1OC	-23.2%	i	-14.7%	-15.5%	0.7%	i
Cc1cc(Oc2ccc(Cl)cc2Cl)nc(C#N)n1	17.8µM*	.	-26.0%	11.2µM*	-19.3%	.
CC1CC[C@@]2(OC1)OC1CC3C4CC=C5CC(O)CC[C@@]5(C)C4CC[C@]3(C)C1C2C (stereo partly drawn)	4.6%	.	.	-4.7%	.	.
CCOC(=O)C1C(c2ccc3c(c2)OCO3)NC(=O)NC1(O)C(F)(F)F (stereo not drawn)	13µM*	i	21.6%	9.2µM*	14.8%	i
O=C(N[C@H]1C/C=C\C[C@@H](CC(=O)N(CCO)Cc2ccccc2)C(=O)N2CCC[C@H]2COC1=O)OCC1c2ccccc2-c2ccccc21	18.4µM*	i	3.5%	13µM*	8.7%	i
N#Cc1ccccc1OCC(=O)OCC(=O)NC1CC1	15.4%	?	7.5%	-4.8%	7.1%	i
C/C(=N\NC(=O)c1cccnc1)c1ccccc1	3.3%	i	3.0%	-3.8%	8.6%	i
COc1ccc(-c2nnc3c4ccccc4c(C)nn23)cc1S(=O)(=O)N1CCN(CCO)CC1	?	?	8.91µM*	?	?	?
CCCOc1ccc(/C=C2\SC(N)=NC2=O)cc1OC	?	?	1.1%	-13.1%	-13.2%	i
CCC(C)(C)c1ccc(OCCCC[n+]2cccc(C)c2C)c(C(C)(C)CC)c1	0.411µM*	i	20.6µM*	0.517µM*	14.6µM*	?
O=C(CNC(=O)c1ccc(Br)o1)Nc1cccc(-c2cnc3ccccc3n2)c1	7.31µM*	i	?	?	?	i
COc1cc(C2c3c(-c4c(C)cc(C)cc4O)n[nH]c3C(=O)N2Cc2ccco2)cc(OC)c1OC (stereo not drawn)	-26.6%	i	.	-29.6%	.	i
CN(C(=O)C1=CC(c2ccc3c(c2)OCO3)=NS(=O)(=O)N1C)c1ccccc1	-11.6%	i	.	-11.4%	.	i
O=C(N/N=C/c1ccc([N+](=O)[O-])o1)c1cc2c(ccc3ccccc32)o1	?	i	7.9%	10.3µM*	-0.3%	i
C=Cc1ccc2c(c1)N(C)C(=C)S2	23.1µM*	i	9.0%	16.4µM*	24.9%	?
COc1ccc(NCc2ccc([N+](=O)[O-])s2)c(OC)c1	?	i	10.0%	16.4µM*	5.9%	?
Cc1ccc(S(=O)(=O)N2CCN(C(=O)c3ccc(N4CCC(C)CC4)c([N+](=O)[O-])c3)CC2)cc1	?	18.4µM*	-3.7%	?	1.8%	i
SMILES	DT40 TDP1 no CPT	KB-V1 cytotox	HT1080 IDH1KD tx	TDP1 cell CPT	HT1080NT lethal	KB-3-1 tox
CCCCCNC(=O)C1C(=O)Nc2ccccc2C(=O)N1c1c(C)cccc1C (stereo not drawn)	-19.9%	i	10.3%	4.5%	11.6%	i
COc1ccc2c(Sc3ccccc3)c(C(=O)NCCCN3CCCCC3)[nH]c2c1	18.4µM*	.	.	?	.	.
CCc1ccccc1NC(=O)C(CC)Sc1ncnc2c1sc1ccccc12 (stereo not drawn)	?	i	.	?	.	i
CCOC(=O)[C@H]1[C@H]2COc3ccc(Cl)cc3[C@@H]2N2C(=O)CN(Cc3ccc(C)cc3)C(=O)[C@@]12C	16.4µM*	i	-11.2%	18.4µM*	-14.8%	?
Cc1ccc(-c2nc(CS(=O)(=O)CC(=O)NCCCN(Cc3ccccc3)C(C)C)c(C)o2)cc1	?	i	-26.8%	?	-14.6%	i
CCc1ccccc1NC(=O)Nc1cc(F)ccc1F	-2.8%	i	3.9%	?	4.6%	i
Cc1cc(C(=O)NCc2ccccc2C)c2c(C)nn(-c3cccc(F)c3)c2n1	?	i	.	?	.	i
COc1ccc(CCNC(=O)Cn2cc(S(=O)(=O)Cc3ccc(F)cc3)c3ccccc32)cc1OC	20.6µM*	i	.	?	.	i
C=CCNC(=S)N/N=C/c1cn(-c2ccccc2)nc1-c1ccc(OC)cc1	9.2µM*	i	?	-27.5%	-1.7%	i
CCCCN(C)CCCNC(=O)Cn1ncc2c3ccccc3n(Cc3cccc(Cl)c3)c2c1=O	?	i	.	?	.	i
Cc1cc(NS(=O)(=O)c2ccc(NC(=O)/C=C/c3ccc(C)o3)cc2)nc(C)n1	18.4µM*	i	2.1%	14.6µM*	0.3%	i
COc1ccc(N(Cc2ccccc2)C(=O)CSc2nnc(Cn3nnc4ccccc43)o2)cc1	23.1µM*	8.2µM*	-17.7%	25.9µM*	-1.9%	?
Cc1cc(-c2ccc(NS(=O)(=O)c3ccccc3)c(C)c2)ccc1NS(=O)(=O)c1ccccc1	11.6µM*	i	-14.2%	13µM*	-20.1%	?

Source: PubChem (National Center for Advancing Translational Sciences (NCATS))
